In PubChem BioAssay (NCATS):
“And” between values parts separate entries of the source, which are not always exact repeats. Equal entries are not always repeated.

The compounds below were run against Glucocorticoid receptor (Homo sapiens) (UniProt P04150) (assay: GR-GFP Redistribution (AID 450)). Details: U2OS GR-GFP nuclear translocation, laser cytometry, 2 h;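 active = compounds whose dose series gives a full or clear partial fitted curve of increased nuclear translocation; inconclusive = weak partial curve or effect only at the top dose; inactive = no dose-dependent translocation response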.
Sequence of Glucocorticoid receptor (Homo sapiens) (P04150 whole entry, looked up): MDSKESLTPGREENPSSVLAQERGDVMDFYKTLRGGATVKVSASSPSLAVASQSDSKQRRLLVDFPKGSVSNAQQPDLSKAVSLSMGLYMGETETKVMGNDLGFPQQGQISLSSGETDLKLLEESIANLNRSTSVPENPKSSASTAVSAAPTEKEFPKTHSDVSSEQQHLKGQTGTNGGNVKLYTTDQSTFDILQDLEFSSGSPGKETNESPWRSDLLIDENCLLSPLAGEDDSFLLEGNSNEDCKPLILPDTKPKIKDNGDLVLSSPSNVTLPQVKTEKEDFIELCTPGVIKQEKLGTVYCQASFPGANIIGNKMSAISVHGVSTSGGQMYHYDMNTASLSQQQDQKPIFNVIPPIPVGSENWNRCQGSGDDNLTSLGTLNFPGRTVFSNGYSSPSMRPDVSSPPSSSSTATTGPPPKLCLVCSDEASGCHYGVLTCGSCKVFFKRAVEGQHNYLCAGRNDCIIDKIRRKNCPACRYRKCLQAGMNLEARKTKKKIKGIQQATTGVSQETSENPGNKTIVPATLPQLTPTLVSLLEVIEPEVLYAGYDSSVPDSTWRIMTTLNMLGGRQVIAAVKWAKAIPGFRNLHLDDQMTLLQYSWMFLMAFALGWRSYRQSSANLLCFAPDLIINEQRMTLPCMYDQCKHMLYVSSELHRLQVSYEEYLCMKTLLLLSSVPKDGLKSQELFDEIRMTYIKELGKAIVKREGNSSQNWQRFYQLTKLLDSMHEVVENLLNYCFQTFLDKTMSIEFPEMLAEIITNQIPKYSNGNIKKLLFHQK
Description: NIH Molecular Libraries Screening Centers Network [MLSCN]
NIH Chemical Genomics Center [NCGC]
The glucocorticoid receptor (GR) Redistribution assay (BioImage) enables the visualization of GR cytoplasmic to nuclear translocation by the use of a GR-GFP fusion. GR is normally cytosolic, however ligands such as dexamethasone, cause nuclear translocation where the protein binds to response elements and interacts with various co-factors to modulate transcription. Because both functional agonists and antagonists can induce nuclear translocation, this assay can detect ligands regardless of their effects on gene expression. GR-GFP expressing U20S cells were used here. Dexamethasone was the positive control for translocation and data normalization. Detection of nuclear translocation was performed in 1536-well plates using the Acumen laser scanning plate cytometer (TTP LabTech). Validation of this assay and a detailed protocol have been described.
NCGC Assay Protocol Summary:
GR-GFP U2OS cells were maintained in DMEM with Glutamax and high glucose, 1% v/v penicillin-streptomycin, and 0.5 mg/mL Geneticin. For cell culture, 10% […] fetal bovine serum (FBS) was used (Invitrogen #26140-079). For cell plating 10% dextran, charcoal-stripped FBS (Hyclone SH30068.03) was used. U2OS cells were trypsin treated, suspended in medium, and passed through a 40 um basket filter. The cells were seeded at 600 cells/5 uL/well into clear-bottom black sided 1536-well plates and incubated for approximately 20 hrs, 37degC, 5%, CO2 in a tissue culture incubator. Twenty-three nL of compound was delivered by pin tool and the plates were incubated as above for 2 hrs. The compounds were tested as a 7-point titration ranging from 46 uM to 0.6 nM. The cells were fixed using the Kalypsys Washer/Dispenser station. The fixing protocol involved aspiration of the cell media, addition of 6 uL/well of PBS, aspiration of PBS, addition of 5uL/well of 100% methanol, aspiration of methanol, and addition of 3 uL/well PBS with 1.5 uM propidium iodide (PI). The plates were read by the Acumen Explorer using a 1 x 8 um scan of the whole well area. PI fluorescence triggered the collection of PI and GFP signals. A nuclei population was defined by a 10 to 100 um width and depth filter that eliminated small and large fluorescent particles. Two subpopulations of nuclei were then defined by peak intensity of GFP fluorescence to obtain translocated and untranslocated objects. The number of translocated objects was used for data normalization.
Keywords: NIH Roadmap, MLSCN, MLI, MLSMR, sOGT, qHTS, NCGC
Potency is the fitted concentration of half-maximal effect.

Potency, inactive:
CN(C)c1ncc2nc(-c3cccs3)c(=O)n(C)c2n1 > 9.22 µM
N#CCCn1c(=O)c(-c2ccc(F)cc2)nc2cnc(N3CCNCC3)nc21 > 9.22 µM
N#CCCn1c(=O)c(-c2ccc(Cl)cc2)nc2cnc(N3CCNCC3)nc21 > 9.22 µM
O=c1c(-c2ccc(F)cc2)nc2cnc(Nc3ccccc3)nc2n1Cc1cccs1 > 9.22 µM
CC(=O)NCCNc1ncnc2ccc(-c3ccc(C(=O)N(C)C)cc3)cc12 > 46 µM
FC(F)(F)c1ccccc1-c1cncnc1-n1ccnc1 > 46 µM
COc1ccc(-n2c(=O)c(-c3cc(F)cc(F)c3)nc3cnc(N4CCNCC4)nc32)cc1 > 9.22 µM
CNc1ncnc2ccc(-c3cccc(NS(C)(=O)=O)c3)cc12 > 46 µM
CS(=O)(=O)Nc1cccc(-c2cc(NCc3cccs3)ncn2)c1 > 46 µM
O=c1c(-c2ccccc2)nc2cnc(N3CCOCC3)nc2n1C[C@H]1CCCO1 > 9.22 µM
Cc1nc2cnc(Nc3ccccc3)nc2n(Cc2cccs2)c1=O > 9.22 µM
COc1ccc(CNc2ncnc3ccc(-c4ccc(C(=O)N(C)C)cc4)cc23)c(OC)c1 > 46 µM
COc1ccc(-n2c(=O)c(-c3ccc(Cl)cc3)nc3cncnc32)cc1 > 9.22 µM
CN(C)c1ncc2nc(-c3cc(F)cc(F)c3)c(=O)n(-c3ccccc3)c2n1 > 9.22 µM
COc1ccc2[nH]cc(CCNc3ccnc(-c4ccccc4Cl)n3)c2c1 > 46 µM
Cc1cccc(CNc2cc(-c3ccc(N(C)C)cc3)ncn2)c1 > 46 µM
CC[C@]1(C)CC(=O)NC1=O > 46 µM and > 20.6 µM
COc1ncc2nc(C)c(=O)n(Cc3cccs3)c2n1 > 9.22 µM
COc1cccc(Cn2c(=O)c(C)nc3cnc(OCc4ccccc4)nc32)c1 > 9.22 µM
C[C@@](N)(Cc1ccc(O)cc1)C(=O)O > 46 µM
COc1cccc(Cn2c(=O)c(-c3ccc(Cl)cc3)nc3cnc(N4CCOCC4)nc32)c1 > 9.22 µM
c1cncc(CNc2cc(-c3ccoc3)ncn2)c1 > 46 µM
O=c1cnc2cnc(N3CCNCC3)nc2n1C1CC1 > 9.22 µM
CC1(C)S[C@@H]2[C@H](NC(=O)[C@H](C(=O)O)c3ccsc3)C(=O)N2[C@H]1C(=O)O > 20.6 µM
CN(C)c1ncc2nc(-c3ccc(Cl)cc3)c(=O)n(-c3ccccc3)c2n1 > 9.22 µM
COc1cccc(Nc2ncc3nc(-c4ccccc4)c(=O)n(C)c3n2)c1 > 9.22 µM
c1nc(NCCN2CCOCC2)c2cc(-c3ccoc3)ccc2n1 > 46 µM
N[C@H](Cn1ccc(=O)c(O)c1)C(=O)O > 20.6 µM and > 46 µM
CN(C)C(=O)c1ccc(-c2nc(NCc3ccccc3)c3ccccc3n2)cc1 > 46 µM
Cc1noc(C)c1-c1nccc(N2CCN(C)CC2)n1 > 46 µM
COc1ccc(CNc2nc(-c3cccc(C#N)c3)nc3ccccc23)c(OC)c1 > 46 µM
CN(C)c1ccc(-c2cncnc2N(C)Cc2ccco2)cc1 > 46 µM
COc1ccc(-c2nc3cnc(N(C)C)nc3n(C3CC3)c2=O)cc1 > 9.22 µM
Cc1ccccc1-c1ccc2ncnc(N(C)Cc3ccco3)c2c1 > 46 µM
CN(C)c1ncc2nc(-c3ccc(F)cc3)c(=O)n(C3CC3)c2n1 > 9.22 µM
COc1ccc(-c2nc3cnc(OCc4ccccc4)nc3n(CCC#N)c2=O)cc1 > 9.22 µM
COc1ccc(CNc2ncncc2-c2ccccc2C)c(OC)c1 > 46 µM
CN1CCN(c2ncc3nc(-c4cn(C)c5ccccc45)c(=O)n(CCc4ccccc4)c3n2)CC1 > 9.22 µM
COc1cccc(-c2cc(NCc3cccc(C)c3)ncn2)c1 > 46 µM
COc1ccc(Oc2ncc3nc(C)c(=O)n(C4CC4)c3n2)cc1 > 9.22 µM
